The record followed here is the supplement of paper PMC11219838.

Values without a mark were called inactive.

For one test, the system named is Meloidogyne hapla J2. Put plainly: proportion of mobile M. hapla J2 relative to DMSO control (fraction of DMSO control); higher = more viable, less nematicidal, active = 0.7 or less. Particulars: 60 µM; 5 days; temperature: 20 °C. A digest of the protocol:
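Two biological replicates were run and averaged, each on 96-well plates in which about 25 M. hapla J2 sat in distilled water per well. Compound was pinned in to give 60 µM final and 0.6% v/v DMSO, and the sealed plates were shaken at 200 rpm and 20 °C for 5 days before 2 µL 1 M NaOH was added. Mobility was scored microscopically and divided by the mean from the plate's DMSO-only wells, of which there were eight.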
As for `COc1ccc(-c2nnc(SCC(=O)N(C)c3ccccc3)o2)cc1`, the “proportion of mobile M. hapla J2” value was 1.05.

For `COc1nc(-c2ccccc2)ccc1-c1noc(C(C)C)n1`, the “proportion of mobile M. hapla J2” value is 0.776.

For the molecule `Cc1cc(OCc2nc(-c3ccncc3)no2)cc(C)c1Cl`, the “proportion of mobile M. hapla J2” value is 0.78.

For the molecule `O=C(CSc1nnc(-c2ccccc2Cl)o1)Nc1ccc(Br)cn1`, the “proportion of mobile M. hapla J2” value is 0.851.

For the molecule `COc1ccc(-c2noc(-c3cc(C)ccc3C)n2)cc1`, the “proportion of mobile M. hapla J2” value was 0.916.

As for `COc1ccc(-c2nnc(SCc3ccc(C#N)cc3)o2)cc1`, the “proportion of mobile M. hapla J2” value was 0.942.

As for `COc1ccc(-c2nnc(SCC(=O)Nc3ccc(Cl)cc3C)o2)cc1`, the “proportion of mobile M. hapla J2” value was 0.709.

`COc1ccc(-c2noc(-c3ccc(Br)cc3)n2)cc1`: the “proportion of mobile M. hapla J2” value was 1.04.

In the case of `COc1cccc(-c2nc(-c3ccc(Br)cc3)no2)c1`, the “proportion of mobile M. hapla J2” value is 0.997.

For the molecule `Clc1cc(Br)ccc1OCc1nc(-c2ccccc2)no1`, the “proportion of mobile M. hapla J2” value is 0.818.

For the molecule `COc1ccccc1NC(=O)CSc1nnc(-c2ccccc2)o1`, the “proportion of mobile M. hapla J2” value was 1.04.

Regarding `CCOc1ccccc1-c1nnc(SCC(=O)Nc2nccs2)o1`, the “proportion of mobile M. hapla J2” value was 0.739.

Consider `Cc1ccc(NC(=O)CSc2nnc(-c3ccccc3)o2)cc1F`, for which the “proportion of mobile M. hapla J2” value was 1.02.

With `Cc1ccc(-c2noc(-c3ccc4c(c3)OCCO4)n2)cc1`, the “proportion of mobile M. hapla J2” value is 1.

As for `Fc1ccc(CSc2nnc(-c3ccccn3)o2)cc1`, the “proportion of mobile M. hapla J2” value is 0.846.

On to `CCOc1nc(C)ccc1-c1noc(-c2ccccc2F)n1`, for which the “proportion of mobile M. hapla J2” value was 0.851.

Turning to `O=C(CSc1nnc(-c2cccc(Br)c2)o1)Nc1ccccn1`, the “proportion of mobile M. hapla J2” value is 0.951.

Consider `COc1ccc(-c2nc(-c3ccc(Cl)cc3)no2)cc1`, for which the “proportion of mobile M. hapla J2” value is 1.

Turning to `CC1CCN(C(=O)CSc2nnc(-c3cc4ccccc4o3)o2)CC1`, the “proportion of mobile M. hapla J2” value is 0.996.

Turning to `COc1cccc(-c2noc(COc3ccc4ccccc4c3)n2)c1`, the “proportion of mobile M. hapla J2” value is 1.04.

For `O=C(CSc1nnc(-c2ccco2)o1)Nc1cccc(C(F)(F)F)c1`, the “proportion of mobile M. hapla J2” value is 0.879.

On to `O=C(c1ccccc1-c1nc(-c2ccccc2Cl)no1)N1CCCC1`, for which the “proportion of mobile M. hapla J2” value was 0.947.

In the case of `CCOc1ccccc1-c1nc(-c2ccc(F)cc2)no1`, the “proportion of mobile M. hapla J2” value was 1.06.

As for `O=C(Nc1ccccc1-c1nc(-c2cccnc2)no1)c1cc2ccccc2o1`, the “proportion of mobile M. hapla J2” value was 0.919.

As for `C(=C\c1ccccc1)/CSc1nnc(-c2ccncc2)o1`, the “proportion of mobile M. hapla J2” value was 0.979.

Regarding `CCOc1nc(-c2ccc(C)cc2)ccc1-c1noc(-c2ccncc2)n1`, the “proportion of mobile M. hapla J2” value was 0.901.

For `O=C(CSc1nnc(-c2ccc(Cl)cc2Cl)o1)N1CCCCC1`, the “proportion of mobile M. hapla J2” value was 0.934.

For `COc1nc(-c2ccc(C)cc2)ccc1-c1noc(C)n1`, the “proportion of mobile M. hapla J2” value was 0.9.

On to `Cc1ccccc1-c1noc(-c2ccc(F)cc2)n1`, for which the “proportion of mobile M. hapla J2” value is 0.909.

Turning to `CC(C)Oc1cccc(-c2nc(-c3ccccn3)no2)c1`, the “proportion of mobile M. hapla J2” value is 1.01.

In the case of `CCOc1ccc(NC(=O)CSc2nnc(-c3ccncc3)o2)cc1`, the “proportion of mobile M. hapla J2” value was 0.897.

On to `CCOc1ccc(-c2nc(-c3ccccc3)no2)cc1`, for which the “proportion of mobile M. hapla J2” value is 0.922.

In the case of `CCn1c(SCc2nnc(-c3ccccc3)o2)nnc1-c1ccco1`, the “proportion of mobile M. hapla J2” value was 0.948.

On to `O=C(c1ccccc1-c1nc(-c2ccccc2)no1)N1CCCCC1`, for which the “proportion of mobile M. hapla J2” value was 1.06.

Turning to `Ic1ccccc1-c1nc(-c2cccnc2)no1`, the “proportion of mobile M. hapla J2” value is 1.02.

For `Cc1ccc(-c2nc(-c3ccccc3)no2)cc1C`, the “proportion of mobile M. hapla J2” value was 0.884.

Take `Clc1cccc(OCc2nc(-c3ccncc3)no2)c1`: the “proportion of mobile M. hapla J2” value is 0.85.

As to `COc1ccc(Cl)cc1-c1nc(-c2ccccc2C)no1`, the “proportion of mobile M. hapla J2” value is 0.852.

With `Ic1cccc(-c2nc(-c3cccnc3)no2)c1`, the “proportion of mobile M. hapla J2” value was 1.04.

The test system of a further test is Caenorhabditis elegans dauer (daf-2(e1370)). Put plainly: proportion of mobile C. elegans dauer larvae relative to DMSO control (fraction of DMSO control); higher = more viable, less nematicidal, active = 0.63 or less; extreme values may be limits of the assay. Particulars: 60 µM; 5 days; temperature: 20 °C. The essentials:
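Synchronized C. elegans daf-2(e1370) larvae were held at 25 °C for 48 h on MYOB plates with E. coli OP50 to form dauers, and about 20 dauers were added per 96-well well in liquid NGM. Compound was pinned to 60 µM final (0.6% v/v DMSO), and sealed plates were shaken at 200 rpm for 5 days at 20 °C. The proportion of mobile worms was scored under a dissection microscope relative to DMSO controls and averaged over two biological replicates.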
Regarding `COc1ccc(-c2nnc(SCC(=O)N(C)c3ccccc3)o2)cc1`, the “proportion of mobile C. elegans dauer larvae” value was 1.

On to `COc1nc(-c2ccccc2)ccc1-c1noc(C(C)C)n1`, for which the “proportion of mobile C. elegans dauer larvae” value was 1.

Turning to `Cc1cc(OCc2nc(-c3ccncc3)no2)cc(C)c1Cl`, the “proportion of mobile C. elegans dauer larvae” value is 1.

As for `O=C(CSc1nnc(-c2ccccc2Cl)o1)Nc1ccc(Br)cn1`, the “proportion of mobile C. elegans dauer larvae” value was 1.

In the case of `COc1ccc(-c2noc(-c3cc(C)ccc3C)n2)cc1`, the “proportion of mobile C. elegans dauer larvae” value was 1.

For the molecule `COc1ccc(-c2nnc(SCc3ccc(C#N)cc3)o2)cc1`, the “proportion of mobile C. elegans dauer larvae” value was 1.

On to `COc1ccc(-c2nnc(SCC(=O)Nc3ccc(Cl)cc3C)o2)cc1`, for which the “proportion of mobile C. elegans dauer larvae” value is 1.

`COc1ccc(-c2noc(-c3ccc(Br)cc3)n2)cc1`: the “proportion of mobile C. elegans dauer larvae” value was 1.

On to `COc1cccc(-c2nc(-c3ccc(Br)cc3)no2)c1`, for which the “proportion of mobile C. elegans dauer larvae” value was 0.6 (active).

In the case of `Clc1cc(Br)ccc1OCc1nc(-c2ccccc2)no1`, the “proportion of mobile C. elegans dauer larvae” value was 1.

`COc1ccccc1NC(=O)CSc1nnc(-c2ccccc2)o1`: the “proportion of mobile C. elegans dauer larvae” value was 1.

In the case of `CCOc1ccccc1-c1nnc(SCC(=O)Nc2nccs2)o1`, the “proportion of mobile C. elegans dauer larvae” value is 1.

Consider `Cc1ccc(NC(=O)CSc2nnc(-c3ccccc3)o2)cc1F`, for which the “proportion of mobile C. elegans dauer larvae” value was 1.

In the case of `Cc1ccc(-c2noc(-c3ccc4c(c3)OCCO4)n2)cc1`, the “proportion of mobile C. elegans dauer larvae” value was 0.615 (active).

In the case of `Fc1ccc(CSc2nnc(-c3ccccn3)o2)cc1`, the “proportion of mobile C. elegans dauer larvae” value is 1.

As for `CCOc1nc(C)ccc1-c1noc(-c2ccccc2F)n1`, the “proportion of mobile C. elegans dauer larvae” value was 1.

Take `O=C(CSc1nnc(-c2cccc(Br)c2)o1)Nc1ccccn1`: the “proportion of mobile C. elegans dauer larvae” value was 1.

For the molecule `COc1ccc(-c2nc(-c3ccc(Cl)cc3)no2)cc1`, the “proportion of mobile C. elegans dauer larvae” value was 1.

As to `CC1CCN(C(=O)CSc2nnc(-c3cc4ccccc4o3)o2)CC1`, the “proportion of mobile C. elegans dauer larvae” value is 1.

For the molecule `COc1cccc(-c2noc(COc3ccc4ccccc4c3)n2)c1`, the “proportion of mobile C. elegans dauer larvae” value was 1.

Regarding `O=C(CSc1nnc(-c2ccco2)o1)Nc1cccc(C(F)(F)F)c1`, the “proportion of mobile C. elegans dauer larvae” value was 1.

For the molecule `O=C(c1ccccc1-c1nc(-c2ccccc2Cl)no1)N1CCCC1`, the “proportion of mobile C. elegans dauer larvae” value is 1.

As for `CCOc1ccccc1-c1nc(-c2ccc(F)cc2)no1`, the “proportion of mobile C. elegans dauer larvae” value is 1.

For the molecule `O=C(Nc1ccccc1-c1nc(-c2cccnc2)no1)c1cc2ccccc2o1`, the “proportion of mobile C. elegans dauer larvae” value is 1.

For `C(=C\c1ccccc1)/CSc1nnc(-c2ccncc2)o1`, the “proportion of mobile C. elegans dauer larvae” value was 1.

`CCOc1nc(-c2ccc(C)cc2)ccc1-c1noc(-c2ccncc2)n1`: the “proportion of mobile C. elegans dauer larvae” value is 1.

For the molecule `O=C(CSc1nnc(-c2ccc(Cl)cc2Cl)o1)N1CCCCC1`, the “proportion of mobile C. elegans dauer larvae” value is 1.

Regarding `COc1nc(-c2ccc(C)cc2)ccc1-c1noc(C)n1`, the “proportion of mobile C. elegans dauer larvae” value is 1.

On to `Cc1ccccc1-c1noc(-c2ccc(F)cc2)n1`, for which the “proportion of mobile C. elegans dauer larvae” value was 1.

As to `CC(C)Oc1cccc(-c2nc(-c3ccccn3)no2)c1`, the “proportion of mobile C. elegans dauer larvae” value was 0.667.

In the case of `CCOc1ccc(NC(=O)CSc2nnc(-c3ccncc3)o2)cc1`, the “proportion of mobile C. elegans dauer larvae” value was 1.

`CCOc1ccc(-c2nc(-c3ccccc3)no2)cc1`: the “proportion of mobile C. elegans dauer larvae” value is 1.

As to `CCn1c(SCc2nnc(-c3ccccc3)o2)nnc1-c1ccco1`, the “proportion of mobile C. elegans dauer larvae” value is 1.

As to `O=C(c1ccccc1-c1nc(-c2ccccc2)no1)N1CCCCC1`, the “proportion of mobile C. elegans dauer larvae” value was 1.

Take `Ic1ccccc1-c1nc(-c2cccnc2)no1`: the “proportion of mobile C. elegans dauer larvae” value is 1.

On to `Cc1ccc(-c2nc(-c3ccccc3)no2)cc1C`, for which the “proportion of mobile C. elegans dauer larvae” value was 1.

For `Clc1cccc(OCc2nc(-c3ccncc3)no2)c1`, the “proportion of mobile C. elegans dauer larvae” value was 1.

For `COc1ccc(Cl)cc1-c1nc(-c2ccccc2C)no1`, the “proportion of mobile C. elegans dauer larvae” value was 1.

`Ic1cccc(-c2nc(-c3cccnc3)no2)c1`: the “proportion of mobile C. elegans dauer larvae” value was 1.
